Shiga inhibitor – inhibitors of Shiga toxin in Vero cells. Vero cells, Shiga toxin protein synthesis inhibition reporter. inhibition, % at 38.7 µM. 290,000 compounds, 9.2% hits. AID 2315; in the data active = inhibition mostly above about 28%, no sharp cut-off; inactive = mostly below about 43%; also: 0% is about no effect
CHX counter – counter-screen for Shiga toxin inhibitors: cycloheximide protein synthesis inhibition | cell reporter, cycloheximide protein synthesis inhibition counterscreen | max response, % | 300,000 compounds, 12% hits; in the data active = max response mostly above about 13%, no sharp cut-off; inactive = mostly below about 14%; also: read at 38.3 µM for the half of the compounds with a filed dose; 0% is about no effect
AMA1-RON2 inh – inhibitors of Plasmodium falciparum AMA1-RON2 interaction. AlphaScreen AMA1-biotinylated RON2 peptide binding. Potency, µM (series often up to 58.2 µM), for the others: at the top dose activity change, negative = inhibition, actives largely listed as inhibitors. 360,000 compounds, 0.2% hits. AID 720542;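 also: potency is read from the fitted curve at half-maximal effect; 0% = vehicle wells and -100% = peptide control; nearly all actives have a fitted effect of over 45% in size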
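AMA1 (3D7) with his tag at 25 nM final met compounds first, then biotinylated RON2 peptide at 25 nM; detection used donor plus acceptor beads, 10 µg/mL apiece, read by AlphaScreen after 30 min at room temperature.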
Pf growth 48h – P. falciparum growth inhibition at 48 hours (one generation); AID 504832; P. falciparum luciferase growth in erythrocytes, 48 h; Potency, µM (top dose mostly 28.7 µM), for inactives: at the top dose activity change, negative = inhibition, most hits filed as inhibitors; 310,000 compounds, 5.9% hits; also: potency is read from the fitted curve at half-maximal effect; % is scaled to controls: 0 for no effect and ±100 for the full control effect
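Growth was read as firefly luciferase luminescence after a 48 h, 37 C, 5% CO2 exposure of compounds to reporter-bearing P. falciparum cultures (0.1% parasitemia, 2% hematocrit final) in Albumax-supplemented RPMI 1640.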
Pf growth 96h – P. falciparum growth inhibition at 96 hours; 320,000 compounds, 6.9% hits; Potency, µM (titrated, usually from 28.7 µM), without a hit: at the highest dose activity change, negative = inhibition, most hits filed as inhibitors; P. falciparum luciferase reporter growth, 96 h; also: potency is read from the fitted curve at half-maximal effect; % is scaled to controls: 0 for no effect and ±100 for the full control effect
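Readout is luminescence from an integrated firefly luciferase in P. falciparum. Red cells, 2% hematocrit and 0.05% parasitemia final, were cultured with compound through two parasite generations (96 hours) at 37 C, 5% CO2.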
HCV inhibitor – HCV inhibition. AID 651820. Huh7.5.1 HCVcc-Cre infection, luciferase reporter, 44 h. Potency, µM (titrated, usually from 41.8 µM), for inactives: at the top dose activity change, negative = inhibition, most hits filed as inhibitors. 340,000 compounds, 3.4% hits; also: potency is read from the fitted curve at half-maximal effect; % is scaled to controls: 0 for no effect and ±100 for the full control effect
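1,000 cells/well; 4 h culture; + compound; + HCVcc-Cre (~0.5 moi); 44 h; luciferase substrate, RT 15 min; read 15 sec.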
* marks the source's active call; other numbers are inactive results; [ ] = dose if it differs, or a comment. Sampled rows, rich in hits. Any-hit rate of the full collection: about 21%. Unless noted, calls follow the shape of the dose curve; as a rule, active = well fitted curve in the direction sought with a large enough effect; inconclusive = small, poorly fitted or top-dose-only effect, or another doubt; inactive = no such curve, though single readings can be large; an effect the other way counts as inactive or inconclusive.

`COC(=O)[C@@]1(Sc2ccc(C)cc2)CC(=O)N[C@@H]1c1ccc(Br)cc1` gave AMA1-RON2 inh 4.5%.
For CCn1c(SCCOc2ccc(Cl)cc2)nnc1-c1cccs1 the results were Shiga inhibitor -14.7, CHX counter -4.6, AMA1-RON2 inh 2.7%, Pf growth 48h inconclusive, Pf growth 96h 9.28µM* and HCV inhibitor -19.2%.
For CC(=O)Nc1ccc(NC(=O)C(C)Oc2ccccc2C(=O)NCc2ccccc2)cc1 (stereo not drawn) the results were AMA1-RON2 inh 2.7%, Pf growth 48h inconclusive, Pf growth 96h inconclusive and HCV inhibitor -4.3%.
For COc1ccc(Oc2c(OC)cc(NCc3ccc(CN)cc3)c3ncccc23)cc1 the results were AMA1-RON2 inh 48.3%.
`COc1ccc2oc(=O)c(C(=O)NCC3CCCO3)cc2c1` (stereo not drawn) gave Shiga inhibitor 45.0, CHX counter 28.9*, AMA1-RON2 inh -11.1%, Pf growth 96h -8.1% and HCV inhibitor -5.3%.
For CC(C)OC(=O)NCCOC(=O)Nc1ccc(Cl)cc1 the results were Shiga inhibitor 23.6, CHX counter 5.3, AMA1-RON2 inh 2.8%, Pf growth 48h 0.0%, Pf growth 96h inconclusive and HCV inhibitor -7.6%.
For COc1ccc(OC)c(S(=O)(=O)NC2CCSc3ccccc32)c1 (stereo not drawn) the results were Shiga inhibitor -4.7, CHX counter 6.3, AMA1-RON2 inh -0.2%, Pf growth 48h -3.5%, Pf growth 96h -25.1% and HCV inhibitor -16.3%.
For Cc1cc(C)c2c(CCl)cc(=O)oc2c1 the results were Shiga inhibitor -6.5, CHX counter -3.9, AMA1-RON2 inh 4.2%, Pf growth 48h 4.6%, Pf growth 96h -0.5% and HCV inhibitor 4.4%.
For O=C(O)c1cc(N/N=C/c2ccc(N3CCOCC3)cc2)ccc1Cl the results were Shiga inhibitor 136.9*, CHX counter 59.4*, AMA1-RON2 inh 0.0%, Pf growth 48h 202.5%, Pf growth 96h 389.8% and HCV inhibitor 28.6%.
`COC(=O)N/N=C1\CCCc2ccccc21` gave Shiga inhibitor 1.4, CHX counter -3.3, AMA1-RON2 inh 2.5%, Pf growth 48h 6.5%, Pf growth 96h 10.1% and HCV inhibitor 7.8%.
CCc1cc(C(=O)NCC(c2ccco2)N2CCCCC2)sc1C (stereo not drawn) was read as AMA1-RON2 inh 17.9%, Pf growth 48h 9.28µM*, Pf growth 96h 5.86µM* and HCV inhibitor -21.8%.
For CC(C)(C)C1CCC(C(=O)Nc2ccc(N3CCOCC3)cc2N2CCOCC2)CC1 (stereo not drawn) the results were AMA1-RON2 inh -1.3%, Pf growth 48h 10.4µM*, Pf growth 96h inconclusive and HCV inhibitor -3.9%.
`COCCSc1nnc(NC(=O)c2ccc(OC)c([N+](=O)[O-])c2)s1` gave Shiga inhibitor -1.2, CHX counter 7.4, AMA1-RON2 inh -3.4%, Pf growth 48h 39.5%, Pf growth 96h 26.0% and HCV inhibitor -19.0%.
For O=C(CCl)N(CCCNC(=O)C(F)(F)F)c1ccc([N+](=O)[O-])cc1 the results were Shiga inhibitor 39.7, CHX counter 15.1, AMA1-RON2 inh 9.7%, Pf growth 48h 9.28µM*, Pf growth 96h inconclusive and HCV inhibitor inconclusive.
Cc1ccc(C(=O)N(CCN(C)C)CC2CCCN(Cc3ccccc3F)C2)cc1C (stereo not drawn) was read as CHX counter -1.4, AMA1-RON2 inh 2.6%, Pf growth 48h inconclusive, Pf growth 96h 30.2% and HCV inhibitor 11.2µM*.
Cc1cc(=O)oc2cc(OCC(=O)NC3CC(C)(C)NC(C)(C)C3)ccc12 was read as Shiga inhibitor -2.8, CHX counter -4.2, AMA1-RON2 inh -2.3%, Pf growth 48h 13.3%, Pf growth 96h 23.5% and HCV inhibitor -7.7%.
`O=C(NC1CC1)C1CCN(S(=O)(=O)c2ccc(Cl)c([N+](=O)[O-])c2)CC1` gave AMA1-RON2 inh -5.8%, Pf growth 48h inconclusive, Pf growth 96h inconclusive and HCV inhibitor 12.6µM*.
Screening Cc1ccc(C(=O)C[n+]2ccccc2)cc1 returned Shiga inhibitor 35.9*, CHX counter 24.6*, AMA1-RON2 inh -0.8%, Pf growth 48h 44.5%, Pf growth 96h 16.2% and HCV inhibitor 25.7%.
`O=C(c1cc2sccc2n1Cc1ccccc1)N1CCN(c2nc3ccccc3s2)CC1` gave Shiga inhibitor 28.5, CHX counter 9.2, AMA1-RON2 inh -21.7%, Pf growth 48h inconclusive, Pf growth 96h inconclusive and HCV inhibitor 4.47µM*.
`CCCOC(=O)CN1C(=O)c2ccc(C(=O)OCCC)cc2C1=O` gave Shiga inhibitor -10.7, CHX counter -1.2, AMA1-RON2 inh 0.0%, Pf growth 48h 2.8% and HCV inhibitor 10.8%.
Screening CSc1c(CN2CCN(C)CC2)c2ccccc2n1C returned AMA1-RON2 inh -4.6% and HCV inhibitor -0.5%.
Screening N#C/C(=N\Nc1ccc(Cl)cc1)C(=O)c1ccsc1 returned Shiga inhibitor 52.8*, CHX counter 30.7*, AMA1-RON2 inh -24.6%, Pf growth 48h 45.3%, Pf growth 96h 31.2% and HCV inhibitor inconclusive.
For Oc1ccc(Nc2nc(-c3ccccc3F)nc3ccccc23)cc1 the results were Shiga inhibitor -4.1, CHX counter -1.0, AMA1-RON2 inh 2.5%, Pf growth 48h -19.8%, Pf growth 96h -5.2% and HCV inhibitor inconclusive.
For CN(CC1CCOCC1)C(=O)CC1C(=O)NCCN1Cc1ccc(F)c(F)c1 (stereo not drawn) the results were Shiga inhibitor -4.6, CHX counter -2.6, AMA1-RON2 inh -2.1%, Pf growth 48h inconclusive, Pf growth 96h inconclusive and HCV inhibitor 18.4%.
`Cc1noc(C(=O)Nc2ccc(Cl)cc2)c1Cl` gave Shiga inhibitor -3.1, CHX counter -2.6, Pf growth 48h 21.9% and Pf growth 96h 68.4%.
`CCC(=O)Nc1ccc(C(=O)OCc2ccccc2)cc1` gave Shiga inhibitor 77.4*, CHX counter 39.0*, AMA1-RON2 inh 4.6%, Pf growth 48h 17.1%, Pf growth 96h 8.1% and HCV inhibitor -0.5%.
Screening CCOC(=O)C1=C(Cn2cnc3ccccc32)NC(=O)NC1c1ccc(Cl)cc1 (stereo not drawn) returned Shiga inhibitor -11.7, CHX counter -3.7, AMA1-RON2 inh -2.5%, Pf growth 96h 5.86µM* and HCV inhibitor 0.2%.
`OC[C@H](S)CS` gave Pf growth 48h 1.51µM* and Pf growth 96h 0.601µM*.
Screening COC(=O)N1CCCc2cc(C)ccc21 returned Shiga inhibitor -6.9, CHX counter -1.9, AMA1-RON2 inh 3.7%, Pf growth 48h 14.5%, Pf growth 96h 48.9% and HCV inhibitor 22.5%.

Assay outcomes from PubChem.
